7 compounds from ChEMBL document CHEMBL1961873, “Compounds: GSK PKIS; Assays: Nanosyn kinase panel” (2012) can be followed below.

For test [1], the target named is T1, Tyrosine-protein kinase ITK/TSK (Homo sapiens) (UniProt Q08881).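 Further: values are mean percent inhibition of ITK from the GSK PKIS screen.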
T1 sequence (whole entry): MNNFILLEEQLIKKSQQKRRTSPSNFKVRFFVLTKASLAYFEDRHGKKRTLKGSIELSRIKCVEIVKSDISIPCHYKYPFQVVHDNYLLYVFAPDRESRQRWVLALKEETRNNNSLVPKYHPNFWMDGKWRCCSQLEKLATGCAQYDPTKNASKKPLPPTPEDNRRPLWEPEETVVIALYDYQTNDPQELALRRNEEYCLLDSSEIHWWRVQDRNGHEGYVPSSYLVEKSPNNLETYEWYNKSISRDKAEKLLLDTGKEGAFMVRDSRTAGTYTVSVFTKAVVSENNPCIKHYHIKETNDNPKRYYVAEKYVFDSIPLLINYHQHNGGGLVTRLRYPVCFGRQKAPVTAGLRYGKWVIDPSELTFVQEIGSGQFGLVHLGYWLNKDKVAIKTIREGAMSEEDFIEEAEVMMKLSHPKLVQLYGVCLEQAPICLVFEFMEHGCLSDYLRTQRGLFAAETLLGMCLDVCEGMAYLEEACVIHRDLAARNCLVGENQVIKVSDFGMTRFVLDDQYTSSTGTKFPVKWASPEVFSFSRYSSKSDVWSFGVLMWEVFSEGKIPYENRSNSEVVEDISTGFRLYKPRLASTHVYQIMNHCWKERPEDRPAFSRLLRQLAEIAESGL
To be noted: at 1 µM.

For test [2], the target named is Tyrosine-protein kinase JAK1 (Homo sapiens) (UniProt P23458). To be noted: at 0.1 µM.
The target is the same in test [3]. The conditions noted are these: at 1 µM.
Test [4] addresses Tyrosine-protein kinase JAK2 (Homo sapiens) (UniProt O60674). To be noted: at 0.1 µM.
The target is the same in test [5]. The conditions noted are these: at 1 µM.
In test [6] the target is T2, Tyrosine-protein kinase JAK3 (Homo sapiens) (UniProt P52333).
T2 sequence (whole entry): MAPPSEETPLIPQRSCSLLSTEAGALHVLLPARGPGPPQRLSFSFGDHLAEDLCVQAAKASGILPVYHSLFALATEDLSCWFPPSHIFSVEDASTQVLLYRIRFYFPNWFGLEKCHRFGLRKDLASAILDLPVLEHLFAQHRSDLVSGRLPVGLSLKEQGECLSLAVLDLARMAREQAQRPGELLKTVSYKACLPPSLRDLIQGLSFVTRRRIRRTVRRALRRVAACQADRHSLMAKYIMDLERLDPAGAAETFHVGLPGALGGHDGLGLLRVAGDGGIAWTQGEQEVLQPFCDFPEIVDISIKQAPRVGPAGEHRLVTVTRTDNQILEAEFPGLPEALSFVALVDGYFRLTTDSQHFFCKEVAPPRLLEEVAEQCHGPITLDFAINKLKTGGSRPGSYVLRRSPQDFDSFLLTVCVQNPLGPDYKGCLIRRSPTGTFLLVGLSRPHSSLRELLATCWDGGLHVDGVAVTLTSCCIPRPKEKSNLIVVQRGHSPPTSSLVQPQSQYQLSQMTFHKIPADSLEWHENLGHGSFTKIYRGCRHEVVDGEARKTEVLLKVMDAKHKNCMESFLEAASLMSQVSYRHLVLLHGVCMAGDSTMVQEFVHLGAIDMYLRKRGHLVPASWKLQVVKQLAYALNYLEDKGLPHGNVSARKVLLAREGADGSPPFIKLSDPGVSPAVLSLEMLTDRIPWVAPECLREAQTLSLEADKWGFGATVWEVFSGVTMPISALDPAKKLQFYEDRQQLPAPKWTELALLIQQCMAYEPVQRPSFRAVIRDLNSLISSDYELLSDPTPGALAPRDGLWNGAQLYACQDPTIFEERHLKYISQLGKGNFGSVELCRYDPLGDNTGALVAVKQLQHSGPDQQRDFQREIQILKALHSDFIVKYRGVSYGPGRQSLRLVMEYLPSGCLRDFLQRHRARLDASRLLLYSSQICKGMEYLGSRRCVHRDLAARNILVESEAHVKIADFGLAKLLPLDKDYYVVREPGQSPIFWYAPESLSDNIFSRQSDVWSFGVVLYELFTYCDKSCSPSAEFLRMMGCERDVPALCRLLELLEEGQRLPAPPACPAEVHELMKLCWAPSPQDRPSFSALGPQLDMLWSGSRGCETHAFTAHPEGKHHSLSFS
To be noted: at 0.1 µM.

The target of test [7] is T2, Tyrosine-protein kinase JAK3 (Homo sapiens). The conditions noted are these: at 1 µM.
Test [8] concerns the target Vascular endothelial growth factor receptor 2 (Homo sapiens) (UniProt P35968). To be noted: at 0.1 µM.
For test [9] the target is unchanged. To be noted: at 1 µM.
Test [10] deals with Mast/stem cell growth factor receptor Kit (Homo sapiens) (UniProt P10721). The conditions noted are these: at 0.1 µM.
Test [11] has the same target. To be noted: at 1 µM.
Test [12] has as its system Mast/stem cell growth factor receptor Kit (Homo sapiens), P10721 [D816V]. To be noted: at 0.1 µM.
The test system is the same in test [13]. To be noted: at 1 µM.
Test [14] deals with Mast/stem cell growth factor receptor Kit (Homo sapiens), P10721 [T670I]. The conditions noted are these: at 0.1 µM.
Test [15] has the same test system. The conditions noted are these: at 1 µM.
In test [16] the test system is Mast/stem cell growth factor receptor Kit (Homo sapiens), P10721 [V560G]. The conditions noted are these: at 0.1 µM.
Test [17] has the same test system. The conditions noted are these: at 1 µM.
Test [18] has as its target Tyrosine-protein kinase Lck (Homo sapiens) (UniProt P06239). The conditions noted are these: at 0.1 µM.
Test [19] has the same target. The conditions noted are these: at 1 µM.
Test [20] has as its target Leukocyte tyrosine kinase receptor (Homo sapiens) (UniProt P29376). To be noted: at 0.1 µM.

Sequence of Mast/stem cell growth factor receptor Kit (Homo sapiens) (P10721 whole entry): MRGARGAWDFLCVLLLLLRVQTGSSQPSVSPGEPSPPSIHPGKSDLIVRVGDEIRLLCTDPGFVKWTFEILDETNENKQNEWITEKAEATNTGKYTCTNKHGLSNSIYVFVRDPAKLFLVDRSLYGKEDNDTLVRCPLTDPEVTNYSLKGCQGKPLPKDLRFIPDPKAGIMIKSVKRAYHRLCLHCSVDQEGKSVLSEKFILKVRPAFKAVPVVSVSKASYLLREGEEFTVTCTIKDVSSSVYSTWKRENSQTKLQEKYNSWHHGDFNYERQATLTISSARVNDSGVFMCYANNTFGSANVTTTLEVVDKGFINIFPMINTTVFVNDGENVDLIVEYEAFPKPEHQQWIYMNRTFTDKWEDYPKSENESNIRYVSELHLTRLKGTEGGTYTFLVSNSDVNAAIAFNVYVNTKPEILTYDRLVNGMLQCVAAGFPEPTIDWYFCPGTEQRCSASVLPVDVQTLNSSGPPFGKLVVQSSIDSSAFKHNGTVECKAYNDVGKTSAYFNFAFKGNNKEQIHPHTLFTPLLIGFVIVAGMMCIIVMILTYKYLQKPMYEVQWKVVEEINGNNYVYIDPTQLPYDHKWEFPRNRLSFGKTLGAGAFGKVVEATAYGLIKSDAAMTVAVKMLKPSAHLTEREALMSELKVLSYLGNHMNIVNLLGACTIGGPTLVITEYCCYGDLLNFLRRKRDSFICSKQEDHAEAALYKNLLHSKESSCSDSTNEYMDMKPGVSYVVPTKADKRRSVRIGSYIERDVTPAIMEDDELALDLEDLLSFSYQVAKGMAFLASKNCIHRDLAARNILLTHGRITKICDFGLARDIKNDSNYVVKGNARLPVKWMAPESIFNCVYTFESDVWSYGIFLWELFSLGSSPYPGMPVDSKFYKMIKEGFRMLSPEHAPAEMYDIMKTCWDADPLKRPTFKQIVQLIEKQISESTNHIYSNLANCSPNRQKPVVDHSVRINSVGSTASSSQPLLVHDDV
Sequence of Mast/stem cell growth factor receptor Kit (Homo sapiens), P10721 [D816V] (P10721 whole entry D816V): as the sequence (P10721 whole entry) above, with D816V counted along it
Sequence of Vascular endothelial growth factor receptor 2 (Homo sapiens) (P35968 whole entry): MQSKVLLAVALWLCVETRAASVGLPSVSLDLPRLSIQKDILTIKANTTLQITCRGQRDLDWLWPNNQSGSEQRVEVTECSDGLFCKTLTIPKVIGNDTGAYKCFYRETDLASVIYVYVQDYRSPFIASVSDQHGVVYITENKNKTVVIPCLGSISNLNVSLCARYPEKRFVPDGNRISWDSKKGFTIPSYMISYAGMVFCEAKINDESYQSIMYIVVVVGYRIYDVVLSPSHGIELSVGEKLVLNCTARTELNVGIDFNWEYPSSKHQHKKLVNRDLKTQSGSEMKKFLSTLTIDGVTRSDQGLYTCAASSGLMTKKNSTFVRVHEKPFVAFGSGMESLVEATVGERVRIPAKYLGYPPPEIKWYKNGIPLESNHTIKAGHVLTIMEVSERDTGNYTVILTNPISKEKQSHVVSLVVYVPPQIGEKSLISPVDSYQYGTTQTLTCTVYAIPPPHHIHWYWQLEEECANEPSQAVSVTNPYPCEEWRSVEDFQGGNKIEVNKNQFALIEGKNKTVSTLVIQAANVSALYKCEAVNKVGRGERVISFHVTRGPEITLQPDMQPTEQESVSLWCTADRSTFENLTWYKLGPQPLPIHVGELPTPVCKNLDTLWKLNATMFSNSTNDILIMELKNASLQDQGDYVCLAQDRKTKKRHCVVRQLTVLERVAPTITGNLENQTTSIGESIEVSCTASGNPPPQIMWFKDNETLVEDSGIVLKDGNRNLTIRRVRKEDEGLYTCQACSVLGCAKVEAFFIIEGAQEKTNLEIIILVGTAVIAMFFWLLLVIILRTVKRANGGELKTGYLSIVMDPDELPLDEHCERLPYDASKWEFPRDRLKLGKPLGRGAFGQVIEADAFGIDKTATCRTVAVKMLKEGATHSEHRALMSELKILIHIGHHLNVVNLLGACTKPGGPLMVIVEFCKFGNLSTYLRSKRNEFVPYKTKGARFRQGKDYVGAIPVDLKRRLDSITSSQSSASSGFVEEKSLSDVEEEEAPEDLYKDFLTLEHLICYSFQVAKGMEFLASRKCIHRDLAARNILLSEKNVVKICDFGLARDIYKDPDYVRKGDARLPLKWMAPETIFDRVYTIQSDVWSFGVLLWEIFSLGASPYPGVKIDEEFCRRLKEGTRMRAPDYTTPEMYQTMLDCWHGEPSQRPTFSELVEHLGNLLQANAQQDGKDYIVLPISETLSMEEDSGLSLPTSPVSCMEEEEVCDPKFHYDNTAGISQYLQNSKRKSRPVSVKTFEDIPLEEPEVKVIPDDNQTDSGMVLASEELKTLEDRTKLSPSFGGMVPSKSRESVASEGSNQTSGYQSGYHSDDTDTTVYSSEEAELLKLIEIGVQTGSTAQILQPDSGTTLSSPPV
Sequence of Tyrosine-protein kinase Lck (Homo sapiens) (P06239 2-509 limits assumed): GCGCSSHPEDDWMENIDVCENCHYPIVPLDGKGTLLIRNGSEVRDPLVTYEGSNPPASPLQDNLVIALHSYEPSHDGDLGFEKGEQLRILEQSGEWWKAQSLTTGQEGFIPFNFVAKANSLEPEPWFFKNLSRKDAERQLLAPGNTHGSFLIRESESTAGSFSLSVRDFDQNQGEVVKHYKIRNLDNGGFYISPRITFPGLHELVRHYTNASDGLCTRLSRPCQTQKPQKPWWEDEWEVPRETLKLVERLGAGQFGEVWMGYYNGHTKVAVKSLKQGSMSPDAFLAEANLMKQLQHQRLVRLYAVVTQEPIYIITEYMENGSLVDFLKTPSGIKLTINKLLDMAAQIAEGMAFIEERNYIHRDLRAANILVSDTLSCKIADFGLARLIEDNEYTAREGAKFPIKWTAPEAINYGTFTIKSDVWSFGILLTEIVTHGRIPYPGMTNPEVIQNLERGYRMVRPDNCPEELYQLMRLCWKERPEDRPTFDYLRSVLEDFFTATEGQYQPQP
Sequence of Mast/stem cell growth factor receptor Kit (Homo sapiens), P10721 [T670I] (P10721 whole entry T670I): as the sequence (P10721 whole entry) above, with T670I counted along it
Sequence of Mast/stem cell growth factor receptor Kit (Homo sapiens), P10721 [V560G] (P10721 whole entry V560G): as the sequence (P10721 whole entry) above, with V560G counted along it
Sequence of Leukocyte tyrosine kinase receptor (Homo sapiens) (P29376 whole entry): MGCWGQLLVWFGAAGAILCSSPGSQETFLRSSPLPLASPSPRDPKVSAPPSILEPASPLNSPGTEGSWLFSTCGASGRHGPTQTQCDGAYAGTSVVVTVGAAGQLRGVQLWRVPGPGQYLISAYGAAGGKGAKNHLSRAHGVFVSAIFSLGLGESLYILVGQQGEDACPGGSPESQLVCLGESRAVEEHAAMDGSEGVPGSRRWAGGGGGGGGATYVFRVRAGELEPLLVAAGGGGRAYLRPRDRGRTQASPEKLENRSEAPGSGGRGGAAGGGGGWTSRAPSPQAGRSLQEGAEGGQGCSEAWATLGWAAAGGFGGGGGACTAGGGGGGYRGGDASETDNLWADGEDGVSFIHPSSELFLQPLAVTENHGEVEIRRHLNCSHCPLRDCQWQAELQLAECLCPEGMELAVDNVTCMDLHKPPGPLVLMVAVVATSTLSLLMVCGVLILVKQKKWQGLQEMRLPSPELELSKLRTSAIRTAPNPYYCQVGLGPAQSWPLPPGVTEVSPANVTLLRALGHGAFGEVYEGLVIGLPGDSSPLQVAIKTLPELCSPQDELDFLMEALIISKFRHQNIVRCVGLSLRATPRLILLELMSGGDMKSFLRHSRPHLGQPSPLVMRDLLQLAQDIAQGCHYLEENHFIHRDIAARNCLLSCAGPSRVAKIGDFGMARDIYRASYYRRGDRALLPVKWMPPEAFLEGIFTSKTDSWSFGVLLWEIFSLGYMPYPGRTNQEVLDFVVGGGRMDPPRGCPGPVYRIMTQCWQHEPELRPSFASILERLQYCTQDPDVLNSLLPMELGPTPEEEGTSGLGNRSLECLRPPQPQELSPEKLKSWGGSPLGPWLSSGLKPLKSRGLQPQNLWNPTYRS
Sequence of Tyrosine-protein kinase JAK1 (Homo sapiens) (P23458 whole entry): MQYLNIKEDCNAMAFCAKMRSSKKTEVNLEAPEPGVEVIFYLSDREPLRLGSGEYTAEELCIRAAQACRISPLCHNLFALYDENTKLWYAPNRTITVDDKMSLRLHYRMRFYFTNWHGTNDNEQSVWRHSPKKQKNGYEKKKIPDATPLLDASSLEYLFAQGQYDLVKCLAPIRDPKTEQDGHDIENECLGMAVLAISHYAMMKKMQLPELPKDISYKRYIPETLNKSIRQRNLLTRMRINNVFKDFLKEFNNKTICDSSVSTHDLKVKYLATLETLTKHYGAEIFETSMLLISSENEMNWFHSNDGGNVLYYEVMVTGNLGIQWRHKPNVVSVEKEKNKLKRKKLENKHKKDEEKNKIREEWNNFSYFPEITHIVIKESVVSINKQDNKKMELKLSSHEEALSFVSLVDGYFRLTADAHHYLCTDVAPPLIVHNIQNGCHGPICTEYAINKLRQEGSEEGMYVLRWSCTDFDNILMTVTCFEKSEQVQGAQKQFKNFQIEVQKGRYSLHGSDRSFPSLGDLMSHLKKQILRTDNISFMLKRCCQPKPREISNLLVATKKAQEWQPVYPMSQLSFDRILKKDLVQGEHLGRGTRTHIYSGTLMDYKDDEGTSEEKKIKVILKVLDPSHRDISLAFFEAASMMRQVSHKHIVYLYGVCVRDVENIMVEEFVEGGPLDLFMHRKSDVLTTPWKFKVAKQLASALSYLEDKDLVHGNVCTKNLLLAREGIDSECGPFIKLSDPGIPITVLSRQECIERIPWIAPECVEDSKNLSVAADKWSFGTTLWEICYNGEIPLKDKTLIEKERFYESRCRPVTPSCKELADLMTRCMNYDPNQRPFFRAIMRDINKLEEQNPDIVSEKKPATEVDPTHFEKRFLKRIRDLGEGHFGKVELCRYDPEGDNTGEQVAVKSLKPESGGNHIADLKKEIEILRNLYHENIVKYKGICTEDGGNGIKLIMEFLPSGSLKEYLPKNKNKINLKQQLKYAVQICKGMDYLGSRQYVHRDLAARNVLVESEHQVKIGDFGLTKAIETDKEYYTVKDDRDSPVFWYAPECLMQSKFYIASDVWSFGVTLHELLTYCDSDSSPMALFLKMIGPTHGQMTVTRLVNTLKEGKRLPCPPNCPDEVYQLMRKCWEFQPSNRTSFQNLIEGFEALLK

As a reminder, the inhibition is the change of the read-out against control, counted positive when it falls. As to `COc1cc(C=NNc2ncnc3c2cnn3Cc2ccccc2)ccc1O`, the inhibition in test [1] was 0.65%; in [2], -5.07%; in test [3] it was 3.34%; in [4], -1.56%; in [5], -0.04%; in [6] it was 0.38%. Also, the inhibition is 3.71% in [7]; -1.08% in test [8]; 12.2% in test [9]; -5.78% in test [10]; -1.55% in [11]; -5.85% in test [12]. The inhibition in test [13] is 0.6%; in test [14] it was -3.69%; in test [15], -2.85%; in [16], 1.99%; in test [17] it was 3.94%; in test [18], 13.2%. Also, the inhibition was 14.2% in [19] and -2.98% in test [20].

Turning to `CCn1c(-c2nonc2N)nc2c(C#CC(C)(C)O)nc(O[C@@H](CN)c3ccccc3)cc21`, the inhibition in [1] was 0.91%; in [2], -1.37%; in test [3], 4.4%; in test [4] it was -0.3%; in [5], 0.78%; in [6], 0.59%. Moreover, the inhibition in [7] was 3.54%; in [8], 86.8%; in [9], 75.4%; in test [10], -1.5%; in test [11], 2.69%; in [12] it was 0.72%. Moreover, the inhibition in test [13] is 34.2%; in test [14] it was -0.51%; in test [15] it was 10.4%; in test [16], 3.42%; in test [17], 3.54%; in test [18], 0.41%. Also, the inhibition in test [19] came out at 4.58%; in test [20], 35.4%.

On to `CCn1c(-c2nonc2N)nc2c(C#CCN)ncc(OCCCN)c21`, for which the inhibition in [1] is -1.36%; in [2] it was 4.06%; in test [3], 13.7%; in test [4] it was -1.01%; in test [5], -1.7%; in [6], 5.62%. For the same compound, the inhibition was 4.64% in test [7]; -3.31% in test [8]; 5.24% in test [9]; -1.96% in [10]; 3.33% in test [11]; -3.56% in test [12]. Also, the inhibition is 3.48% in test [13]; -1.86% in [14]; 2.2% in [15]; 1.17% in [16]; 2.93% in test [17]; 1.94% in [18]. Besides, the results for the inhibition in [19] and in test [20] were 0.46% and -1.04%, respectively.

In the case of `Cc1cc(-c2ccco2)cc(C)c1/C=C/c1cncc(-c2nn[nH]n2)c1`, the inhibition in test [1] was 0.9%; in test [2], -0.35%; in test [3] it was 3.09%; in [4] it was 0%; in test [5], -0.44%; in [6], -1.94%. For the same compound, the inhibition in test [7] is 0.31%; in test [8] it was -2.08%; in test [9], -0.14%; in [10], -0.86%; in [11] it was 0.94%; in [12], -2.81%. Besides, the inhibition was -2.99% in [13]; 1.44% in test [14]; 0.51% in [15]; 1.15% in [16]; 3.87% in [17]; 1.77% in test [18]. The inhibition amounted to 4.38% in test [19] and 1.51% in test [20].

As to `COc1cccc(-n2ncc3c(N/N=C/c4ccncc4)ncnc32)c1`, the inhibition in test [1] is 5.47%; in test [2], 5.43%; in [3], 15.3%; in test [4], 2.01%; in test [5] it was 13.5%; in [6], -0.96%. Also, the inhibition is 10.6% in test [7]; 28.8% in test [8]; 69.2% in test [9]; 13.5% in test [10]; 57.2% in [11]; 2.45% in [12]. Further, the inhibition turned out to be 12.7% in test [13]; 9.47% in test [14]; 46.9% in test [15]; 0.93% in test [16]; 10.7% in test [17]; 41.1% in [18]. In addition, the figures for the inhibition in [19] and in test [20] were 84% and 4.93%, respectively.

As to `CCn1c(-c2nonc2N)nc2c(C#CC(C)(C)O)ncc(OCC3CCNCC3)c21`, the inhibition is -1.96% in test [1]; 4.7% in [2]; 12.5% in test [3]; 0.61% in test [4]; 1.31% in [5]; -4.99% in [6]. Moreover, the inhibition in [7] was -3.39%; in test [8] it was 34.8%; in test [9], 71.2%; in test [10], 4.46%; in test [11], 8.48%; in test [12], 3.82%. In addition, the inhibition in test [13] is 5.6%; in [14], 1.76%; in test [15], 4.21%; in test [16] it was 3.17%; in test [17] it was 3.26%; in test [18], -3.71%. Besides, the inhibition in [19] was -1.12%; in [20] it was 2.4%.

Take `NC(=O)c1sc(-n2cnc3cc(C(F)(F)F)ccc32)cc1OCc1ccccc1Br`: the inhibition was 1.42% in test [1]; 5.27% in [2]; 5.31% in [3]; 0.93% in [4]; -0.32% in [5]; -1.17% in test [6]. The inhibition in [7] is 0.71%; in [8], 1.59%; in test [9] it was 4.43%; in test [10], -1.21%; in test [11] it was 1.77%; in test [12], -1.89%. Besides, the inhibition in test [13] is -0.03%; in [14] it was 0.92%; in test [15] it was 0.92%; in [16], 0.44%; in [17], -1.3%; in test [18], 1.84%. The inhibition in test [19] is 4.62%; in test [20], 1.94%.
